Consider 39 compounds from PubChem BioAssay (NCI).

“And” between values parts separate entries of the source, which are not always exact repeats. Equal entries are not always repeated. The panel holds about 79,000 compounds, 15% with a hit somewhere; the sample as a whole holds those more often. Values without a mark were called inactive. Rule as the data show it: active = growth inhibition above about 70%; inactive = the rest.

This assay is described as follows: NCI Yeast Anticancer Drug Screen. Data for the mlh1 rad18 strain (AID 175). The conditions noted are these: S. cerevisiae mlh1 rad18 strain growth inhibition, active compounds read high; at 50.0 µM unless noted. Summed up:
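Read-out is yeast growth inhibition, calculated against vehicle-only controls. The compound was applied to a strain engineered with DNA damage repair alterations.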
For the compound `CCCCCCCCN(CCCCCCCC)CC(O)c1cc(Cl)c(Cl)c(Cl)c1` (centres undefined), the growth inhibition was 33%.
As for `NC(=O)C1CC1`, the growth inhibition was -4%.
As for `O=C1OC(/C=C/c2ccccc2)=NC/1=C\c1ccc2c(c1)OCO2`, the growth inhibition is -19.8%.
Turning to `CCOc1ccc(C(=O)C[N+]2(CCc3ccccc3)CCOCC2)cc1`, the growth inhibition was 41%.
As to `c1ccc2c(c1)OC1OC2Oc2ccccc21`, the growth inhibition was -28.9% and 11.8%.
With `CC(C)=C(Nc1ccccc1)NC(C)C` the figure was -3.15%.
As to `O=C1c2ccccc2NC(O)c2cccn21` (centres undefined), the growth inhibition was -5.45%.
Then `O=c1[nH]c2[nH]c(=S)[nH]c(=O)c2[nH]1`, with -13.8%.
With `Cc1ccc(NC(=O)C2CCCCC2)cc1` the figure was -1.6%.
Consider `N#CC1(OC2CCCCO2)Cc2ccccc2C1` (centres undefined), for which the growth inhibition was -1.15%.
With `CCCC1([N+](=O)[O-])c2ccccc2-c2ccc([N+](=O)[O-])cc21` (centres undefined), the growth inhibition is 49.7%.
Turning to `CC(=O)Nc1ccc2nc(SC(C)C)sc2c1`, the growth inhibition is 19.9%.
With `Nc1c(Br)cc(Br)cc1C(=O)O` the figure was 5.7%; with `Cc1ccc(N2C(=O)CC(NC3CCCCC3)C2=O)cc1` (centres undefined), -2.7%; with `CCCCN(CCCC)CC(=O)NC(=O)c1ccccc1`, -14.3%.
Then `Cc1ccc(C)c(NC(=O)Nc2ccccc2)c1`, with 1%; and `N#Cc1ccccc1NC(=O)C(=O)c1c(O)c2ccccc2oc1=O`, with -25%.
With `CCOC(=O)/C=C/CCC(C)(C)COC(C)=O` the figure was -31.9%; with `Nn1c(-c2cccc(Cl)c2)nc2ccccc2c1=O`, 36.8%.
Consider `COc1ccc(OC(C)C(=O)O)c2c(=O)ccccc12` (centres undefined), for which the growth inhibition was 22.1%.
Then `COc1ccc(-c2nc(Sc3c([N+](=O)[O-])ncn3C)n[nH]2)cc1`, with -6.6%; and `N#CCN1CCc2ccccc2C1`, with -6%; and `O=C1c2sc(-c3ccc(Cl)cc3)cc2-n2cccc21`, with 26.2%.
With `C=CCSC[C@H](NC(=O)COc1ccccc1)C(=O)NC(C(=O)OCc1ccc([N+](=O)[O-])cc1)=C(C)C` the figure was 14.4%; with `O=C1CCCNC(=O)N1`, -5.3%.
With `CC12C(=O)C(C(c3ccccc3)=C1c1ccccc1)C1C(=O)OC(=O)C12` (centres undefined) the figure was -6.65%; with `CCCCCCCCCCCCCCCCCC(=O)N/N=C\c1c(O)ccc2ccccc12`, 20.2%.
Turning to `O=C(Cc1ccccc1)c1ccccc1C(=O)NCc1ccncc1`, the growth inhibition was -0.6%.
For `CCCCC1(N=[N+]=[N-])C(=O)C2C=CC=C3c4ccccc4N(C1=O)C32` (centres undefined), the growth inhibition is 2.85%.
With `NC(=S)N/N=C\c1cccc(O)c1O` the figure was 12.7%; with `O=C(Cc1ccccc1)C(c1ccccc1)C(c1ccccc1)c1ccccc1` (centres undefined), -1.25%.
With `CN(C)CCC(C#N)c1ccccc1` (centres undefined) the figure was -5.55%; with `CC(C)c1cc(C(C)C)c(S(=O)(=O)N/N=C2\C=CCC(C)(C)C2)c(C(C)C)c1`, 18.9%; with `N.N.N.N.O=C([O-])O.O=C([O-])[O-].[Co+3]`, 8.95%.
Then `CN(N=O)C(=O)NCCn1cnc2c(=O)[nH]cnc21`, with -11.8%.
For `O=c1[nH]c(=O)n(C2CC(O)C(CO)O2)cc1C#Cc1c(F)c(F)c(F)c(F)c1F` (centres undefined), the growth inhibition is 2.2%.
`CC(C)(C)c1cc2c(O)c3cccc4c(=O)c5cccc6c5-c(c34)c2c(c1)c6=O`: the growth inhibition is -11.2%.
Then `O=C1c2cc([N+](=O)[O-])ccc2-c2ccc3c4ccc5c6c(ccc(c7ccc1c2c73)c64)C(=O)c1cc([N+](=O)[O-])ccc1-5`, with 26.1%; and `Cc1ccccc1C(=O)NC(O)(C(F)(F)F)C(F)(F)F`, with 5.05%.
